These results are taken from the supplement of paper PMC10498489.

Structures are written as SMILES. About 330 (14%) of roughly 2,300 compounds showed activity. These entries were drawn from the full list. Values without a mark were called inactive.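 The calls were made as follows: active = median modified Z-score above 1.96; inactive = 1.96 or below.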

For the assay, the system named is HepG2 Srxn1-GFP reporter cells (+30 nM CDDO-Me). As to the kind of experiment: Srxn1-GFP intensity median modified Z-score relative to plate median; higher = stronger NRF2 / oxidative stress reporter activation, active = hit call of the paper. The note with it: 10 µM; exposure time: 24h. The method, boiled down:
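Each value is the replicate median of a per-plate modified Z-score for GFP intensity in HepG2 Srxn1-GFP BAC reporter cells. The cells (20,000 per well, 96-well plates, three replicate plates) received compound at 10 μM together with an NRF2 activator at 30 nM for 24 h, in ≤0.1% DMSO. Cytoplasmic GFP was quantified per cell from confocal images of formaldehyde-fixed, Hoechst-stained cells, leaving out images with fewer than 100 cells, and scaling used 1.4826 × median absolute deviation.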
For `CC(C)C=CC=CCC(=O)N[C@@H](CC(N)=O)C(=O)N[C@@H]1C(=O)N[C@H](c2ccc(O)cc2)C(=O)N[C@H](CCCN)C(=O)N[C@H]([C@H](C)O)C(=O)N[C@@H](c2ccc(O)cc2)C(=O)N[C@H](c2ccc(O)cc2)C(=O)N[C@@H]([C@H](C)O)C(=O)N[C@@H](Cc2ccccc2)C(=O)N[C@H](CCCN)C(=O)N[C@@H](c2ccc(O[C@@H]3O[C@H](CO)[C@H](O)[C@@H](O)[C@@H]3O[C@@H]3O[C@H](CO)[C@@H](O)[C@H](O)[C@H]3O)cc2)C(=O)NC(C(C)O)C(=O)N[C@@H](c2ccc(O)cc2)C(=O)NCC(=O)N[C@@H](CC(C)C)C(=O)N[C@H](C)C(=O)N[C@@H](c2ccc(O)c(Cl)c2)C(=O)O[C@@H]1C(N)=O` (stereo not given in full) [euspeclibcmpd1079], the “Srxn1-GFP intensity median modified Z-score” value is 0.139.

With `CCCCCCc1ccc(O)cc1O` [euspeclibcmpd2121], the “Srxn1-GFP intensity median modified Z-score” value was 3.73 (active).

`O=c1oc2ccccc2cc1O` [euspeclibcmpd2250]: the “Srxn1-GFP intensity median modified Z-score” value is -0.381.

Consider `CCN[C@@H]1C[C@H](N)[C@@H](O[C@H]2OC(CN)=CC[C@H]2N)[C@H](O)[C@H]1OC1OC[C@](C)(O)[C@H](NC)[C@H]1O` (stereo not given in full) [euspeclibcmpd845], for which the “Srxn1-GFP intensity median modified Z-score” value is -0.391.

Turning to `CC(=O)OCC(=O)[C@@]1(O)CCC2C3CC=C4CC(=O)CC[C@]4(C)C3[C@@H](O)C[C@@]21C` (stereo not given in full) [euspeclibcmpd151], the “Srxn1-GFP intensity median modified Z-score” value is -0.58.

`COc1c(C/C=C(\C)CCC(=O)O)c(O)c2c(O)occ2c1C` [euspeclibcmpd334]: the “Srxn1-GFP intensity median modified Z-score” value was 11.8 (active).

With `S=c1ccss1` [euspeclibcmpd2055], the “Srxn1-GFP intensity median modified Z-score” value was 7.86 (active).

`CC(=O)Oc1ccc2c(C)cc(=O)oc2c1` [euspeclibcmpd2400]: the “Srxn1-GFP intensity median modified Z-score” value was -0.419.

As to `CC(C)(Oc1ccc(C(=O)c2ccc(Cl)cc2)cc1)C(=O)O` [euspeclibcmpd2188], the “Srxn1-GFP intensity median modified Z-score” value is -0.278.

For `CCCOc1ccc2[nH]c(=NC(=O)OC)[nH]c2c1` [euspeclibcmpd575], the “Srxn1-GFP intensity median modified Z-score” value was 5.09 (active).

Consider `COc1ccc(C(=O)c2ccc(O)cc2)c(O)c1O` [euspeclibcmpd1507], for which the “Srxn1-GFP intensity median modified Z-score” value is -0.213.

With `Oc1cccc(O)c1` [euspeclibcmpd262], the “Srxn1-GFP intensity median modified Z-score” value was 13.8 (active).

In the case of `Cc1cc(=O)c(C(=O)NC(C(=O)NC2C(=O)N3C(C(=O)O)=C(CSc4nnnn4C)CSC23)c2ccc(O)cc2)c[nH]1` (stereo not given) [euspeclibcmpd2006], the “Srxn1-GFP intensity median modified Z-score” value is -0.441.

For the molecule `Cc1c(C)c2c(c(C)c1O)CCC(C)(C(=O)O)O2` (stereo not given) [euspeclibcmpd1989], the “Srxn1-GFP intensity median modified Z-score” value is -0.727.

Turning to `COc1ccc(-c2cc(=O)c3c(O)c(OC)c(O[C@H]4O[C@H](CO[C@@H]5O[C@@H](C)[C@H](O)[C@@H](O)[C@H]5O)[C@@H](O)[C@H](O)[C@H]4O)cc3o2)cc1` [euspeclibcmpd1421], the “Srxn1-GFP intensity median modified Z-score” value was -0.512.

As for `COc1cc(O)c(C(=O)c2ccccc2)cc1O` [euspeclibcmpd1987], the “Srxn1-GFP intensity median modified Z-score” value is -0.376.

With `N=c1[nH]cnc(=Nc2ccc(Cl)cc2)[nH]1` [euspeclibcmpd2344], the “Srxn1-GFP intensity median modified Z-score” value is 0.164.

As for `CC(C)(CO)C(=O)C(O)NCCC(=O)O` (stereo not drawn) [euspeclibcmpd2436], the “Srxn1-GFP intensity median modified Z-score” value was 0.216.

In the case of `CO[C@H]1/C=C/O[C@@]2(C)Oc3c(C)c(O)c4c(O)c(c5c(nc6cc(C)ccn65)c4c3C2=O)NC(=O)/C(C)=C\C=C\C(C)[C@H](O)[C@@H](C)C(O)[C@@H](C)[C@H](OC(C)=O)[C@@H]1C` (stereo not given in full) [euspeclibcmpd745], the “Srxn1-GFP intensity median modified Z-score” value is -0.528.

Consider `COc1cc2occ(-c3ccccc3)c(=O)c2c(OC)c1C` [euspeclibcmpd2367], for which the “Srxn1-GFP intensity median modified Z-score” value is 3.02 (active).

As for `O=C(C=Cc1ccc(O)c(O)c1)O[C@@H]1C[C@](O)(C(=O)O)C[C@@H](O)[C@H]1O` [euspeclibcmpd1682], the “Srxn1-GFP intensity median modified Z-score” value was 1.16.

As to `CCN(CC)CCNC(=O)c1cc(Cl)c(N)cc1OC` [euspeclibcmpd197], the “Srxn1-GFP intensity median modified Z-score” value was 86.5 (active).

Consider `CC1=C(C(=O)O)N2C(=O)C(=NC(=O)C(N)C3CC=CCC3)C2SC1` (stereo not given) [euspeclibcmpd49], for which the “Srxn1-GFP intensity median modified Z-score” value is -0.299.

Regarding `CCNCC(O)COc1ccc(CCOC)cc1` (stereo not given), the “Srxn1-GFP intensity median modified Z-score” value was 1.2.

Take `CCOC(=O)c1c(C)cc(O)c(C=O)c1O` [euspeclibcmpd1571]: the “Srxn1-GFP intensity median modified Z-score” value is -0.398.

`CC(=O)O[C@H]1C[C@@H](OC(C)=O)C(C)(C)C2C[C@@H](O)[C@]3(C)C(CC[C@@]4(C)[C@H](c5ccoc5)OC(=O)C5O[C@]543)[C@]21C` (stereo not given in full) [euspeclibcmpd1544]: the “Srxn1-GFP intensity median modified Z-score” value was 0.39.

As for `CO[C@@H]1[C@@H](OC(N)=O)[C@@H](O)[C@H](Oc2ccc3c(=O)c(NC(=O)c4ccc(O)c(CC=C(C)C)c4)c(O)oc3c2C)OC1(C)C` [euspeclibcmpd2334], the “Srxn1-GFP intensity median modified Z-score” value was -0.255.

For the molecule `CCOC(=O)N=c1[nH]c2ccccc2[nH]1` [euspeclibcmpd787], the “Srxn1-GFP intensity median modified Z-score” value was -0.0391.

Regarding `COC1C(=O)C(=O)c2c(cc3oc(C(C)=O)c(O)c3c2O)C1=O` (stereo not given) [euspeclibcmpd1523], the “Srxn1-GFP intensity median modified Z-score” value is 0.196.

`CCNC(=O)CCC(N)C(=O)O` (stereo not given) [euspeclibcmpd2170]: the “Srxn1-GFP intensity median modified Z-score” value is -0.00834.

Take `O=C(O)C=C(CC(=O)O)C(=O)O` [euspeclibcmpd1609]: the “Srxn1-GFP intensity median modified Z-score” value was -0.206.

As for `CCCCCCCCCCCCCCCC(=O)OCC(O)c1oc(O)c(O)c1O` (stereo not given) [euspeclibcmpd862], the “Srxn1-GFP intensity median modified Z-score” value is -0.777.

Regarding `Cc1c(N=c2[nH]cccc2C(=O)O)cccc1C(F)(F)F` [euspeclibcmpd1313], the “Srxn1-GFP intensity median modified Z-score” value was 0.328.

For `Cc1cc2c(s1)N=c1ccccc1=NC2N1CCN(C)CC1` (stereo not given) [euspeclibcmpd2354], the “Srxn1-GFP intensity median modified Z-score” value was 0.441.

Turning to `COc1cc(O)c(C(C)=O)c(O)c1` [euspeclibcmpd1561], the “Srxn1-GFP intensity median modified Z-score” value was 1.48.

As for `CC(=O)OCC(=O)[C@@]12OC3(CCCC3)O[C@@H]1CC1C3CC=C4CC(=O)C=C[C@]4(C)[C@@]3(F)[C@@H](O)C[C@@]12C` (stereo not given in full) [euspeclibcmpd606], the “Srxn1-GFP intensity median modified Z-score” value is -0.413.

Consider `O=C1[O][Bi]([OH])[O]c2ccccc21` [euspeclibcmpd2458], for which the “Srxn1-GFP intensity median modified Z-score” value is 0.155.

With `CC(C)CCCC(C)C1CCC2C3CC[C@H]4CCCC[C@]4(C)C3CC[C@]12C` (stereo not given in full) [euspeclibcmpd1324], the “Srxn1-GFP intensity median modified Z-score” value was 1.13.

Turning to `Nc1ccc(NC(=O)c2cc(Cl)ccc2O)c(Cl)c1`, the “Srxn1-GFP intensity median modified Z-score” value was 1.83.

For the molecule `CCC[C@@H]1CC(C(=O)N[C@@H]([C@@H]2O[C@H](SC)[C@H](O)[C@@H](O)[C@H]2O)[C@H](C)Cl)N(C)C1` (stereo partly drawn) [euspeclibcmpd68], the “Srxn1-GFP intensity median modified Z-score” value was -0.322.

As for `CC(=O)c1ccc(S(=O)(=O)CC(=O)NC2CCCC2)cc1`, the “Srxn1-GFP intensity median modified Z-score” value is 1.37.

As for `COCCn1c(SCC(=O)N(C)Cc2ccc(Cl)s2)nc2cc(Cl)ccc21`, the “Srxn1-GFP intensity median modified Z-score” value is 0.575.

For `N=c1[nH]c(C(CCC(=O)O)C(=O)N=C2C(=O)N3C(C(=O)O)=CCS[C@H]23)cs1` (stereo partly drawn) [euspeclibcmpd717], the “Srxn1-GFP intensity median modified Z-score” value is -0.318.

Regarding `CCN(CC)CCOC(=O)C(Cc1cccc2ccccc12)CC1CCCO1` (stereo not given) [euspeclibcmpd577], the “Srxn1-GFP intensity median modified Z-score” value was 3.61 (active).

With `N=c1ccn2c(n1)O[C@@H]1[C@@H](O)[C@H](CO)O[C@@H]12` [euspeclibcmpd1164], the “Srxn1-GFP intensity median modified Z-score” value was 0.441.
